Fam108B counter = counter-screen for RBBP9 inhibitors: inhibitors of mouse Fam108B; inhibition, % at 9.51 µM; 300,000 tested, 0.33% active; recombinant Fam108B, FP-Rh probe fluorescence polarization;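 active = inhibition above the screen mean inhibition plus 3 SD, computed separately per campaign, cut at about 18% in these data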;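 note: inhibitors lower polarization as less probe binds the enzyme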
PME-1 primary = PME-1 (human) inhibition; Q9Y570; recombinant PME-1, FP-Rh probe fluorescence polarization; inhibition, % at 5.9 µM; 320,000 tested, 0.53% active;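 active = inhibition above the campaign mean of all compounds plus 3 SD, cut at about 26% in these data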;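 note: competitive labeling of PME-1 active site by serine hydrolase directed probe; inhibitors block probe labeling so polarization falls and inhibition rises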
PP1 inh = PP1-alpha (human) inhibition in PP5 counter-screen; P62136; purified PP1alpha, OMFP fluorescence; inhibition, % at 6.7 µM; 320,000 tested, 0.9% active; AID 2235;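 active = inhibition above the mean inhibition of all tested compounds plus 3 SD, computed separately for each screening campaign, cut at about 15% in these data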
Target sequence (P62136 whole entry, looked up): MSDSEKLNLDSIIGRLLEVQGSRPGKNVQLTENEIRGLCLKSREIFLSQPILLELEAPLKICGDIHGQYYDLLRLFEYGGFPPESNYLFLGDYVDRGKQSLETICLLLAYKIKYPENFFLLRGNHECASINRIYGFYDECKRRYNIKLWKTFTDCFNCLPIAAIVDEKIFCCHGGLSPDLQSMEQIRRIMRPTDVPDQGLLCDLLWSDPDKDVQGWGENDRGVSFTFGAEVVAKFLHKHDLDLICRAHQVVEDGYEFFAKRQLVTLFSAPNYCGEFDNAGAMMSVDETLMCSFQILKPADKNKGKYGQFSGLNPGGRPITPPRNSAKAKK
LYPLA1 inh = blocks human lysophospholipase 1, a PME1 counter-screen | O75608 | recombinant LYPLA1, FP-Rh probe fluorescence polarization | inhibition, % at 5.9 µM | 320,000 tested, 0.16% active;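 active = inhibition above the mean of all tested compounds plus 3 SD, set per campaign, cut at about 14% in these data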;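 note: inhibitors block serine hydrolase probe labeling of LYPLA1 so polarization falls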
PP5 inh = PP5 (human) phosphatase inhibition; P53041; purified PP5c, OMFP substrate fluorescence; inhibition, % at 6.7 µM; 320,000 tested, 0.18% active;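 active = inhibition above the campaign's mean inhibition across all tested compounds plus 3 SD, cut at about 9.5% in these data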
LYPLA2 counter = counter-screen for PME1 inhibitors: inhibitors of human LYPLA2 | O95372 | recombinant LYPLA2, FP-Rh probe fluorescence polarization | inhibition, % at 5.9 µM | AID 2177 | 320,000 tested, 0.38% active;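 active = inhibition above the screen-wide mean plus 3 SD, limit set per campaign, cut at about 26% in these data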
Target sequence (O95372 whole entry, looked up): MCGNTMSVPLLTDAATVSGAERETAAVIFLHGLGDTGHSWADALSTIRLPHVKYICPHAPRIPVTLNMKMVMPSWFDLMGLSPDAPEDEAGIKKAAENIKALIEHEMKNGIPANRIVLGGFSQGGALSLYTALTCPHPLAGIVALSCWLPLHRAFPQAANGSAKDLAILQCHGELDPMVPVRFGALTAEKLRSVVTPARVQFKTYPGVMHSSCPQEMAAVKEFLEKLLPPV
Fam108b confirm = Fam108b (mouse) hydrolase inhibition, confirmation assay. shares compounds with Fam108B counter. recombinant Fam108b, FP-Rh probe fluorescence polarization. inhibition, % at 9.51 µM. 930 tested, 44% active;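 active = inhibition above a limit from the primary screen, the mean over all compounds plus 3 SD, cut at about 19% in these data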;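 note: inhibitors free the probe so polarization falls as inhibition rises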
Fam108b inh = mouse ABHD17B inhibition | shares compounds with Fam108B counter | recombinant Fam108b, gel-based ABPP, fluorophosphonate probe | 260 tested, 44% active | inhibition, % at 20 µM; in the data active = inhibition above about 40%
PP5 inh confirm = confirmation of human PP5 phosphatase inhibitors; shares compounds with PP5 inh; Purified PP5, fluorogenic phosphatase substrate, fluorescence; 460 tested, 22% active; AID 2331; inhibition, % at 6.7 µM; in the data active = inhibition above about 9.5%
PP1 counter 3x = PP1 phosphatase inhibition, counter-screen for PP5 inhibitors; shares compounds with PP5 inh; PP1 enzyme, fluorescent phosphatase substrate; inhibition, % at 6.7 µM; 460 tested, 4% active; AID 2355; in the data active = inhibition above about 16%
Large screens that a line does not name were inactive (follow-up assays come after a bar, where shown). Rows were chosen to be rich in hits. Some 1.8% of all compounds tested hit in one or more screens of this group.

COc1cc([N+](=O)[O-])ccc1NC(=O)Nc1ccc2c(c1)OCCO2	Fam108B counter 19 | Fam108b confirm inactive
O=C(Nc1ccccc1Br)c1cc[n+]([O-])cc1	none
CCN(CC)c1ccc(/C=N/NC(=O)c2ccc3nc[nH]c3c2)c(O)c1	Fam108B counter 22 | Fam108b confirm inactive
CN(C)c1ccc(NC(=O)Nc2csc3ccccc23)cc1	Fam108B counter 19 | Fam108b confirm 27
CCN(CC)c1ccc(/C=N/NC(=O)c2cccc(S(=O)(=O)Nc3ccccc3OC)c2)c(O)c1	Fam108B counter 58, PME-1 primary 45 | Fam108b confirm inactive
O=C(NN1C(=O)/C(=C\c2ccc(O)c([N+](=O)[O-])c2)SC1=S)c1ccccc1Cl	Fam108B counter 25, PP1 inh 16 | Fam108b confirm 20
CCOc1ccccc1N(C)S(=O)(=O)c1ccc2c(c1)CC(C)N2C(=O)C1CC1 (stereo unspecified)	none
O=C(CCN1C(=O)C2CCCCC2C1=O)N1CCN(S(=O)(=O)c2cccc(F)c2)CC1 (stereo unspecified)	none
CC(Sc1nnc(N)s1)C(=O)Nc1ccc2c(c1)OCCO2 (stereo unspecified)	none
O=C(O)c1cc(O)c2c(c1)[C@@H]([C@H]1c3cc(C(=O)O)cc(O)c3C(=O)c3c(O[C@@H]4O[C@H](CO)[C@@H](O)[C@H](O)[C@H]4O)cccc31)c1cccc(OC3O[C@H](CO)[C@@H](O)[C@H](O)[C@H]3O)c1C2=O (stereo partly specified)	Fam108B counter 99, PME-1 primary 74, PP1 inh 87, LYPLA1 inh 28, PP5 inh 9.8, LYPLA2 counter 90 | Fam108b confirm 116
C=CCN1C=C2C(=O)C(C)(OC(=O)CCC(=O)OC)C(=O)C=C2C=C1C1CC1 (stereo unspecified)	none
CCCn1c(=N)n(CC(=O)c2ccc([N+](=O)[O-])cc2)c2ccccc21	Fam108B counter 24 | Fam108b confirm inactive
CCC(=O)Nc1c(C#N)c2nc3ccccc3nc2n1-c1ccccc1C	none
CC(C)=CCC1=C(OCC(=O)O)C(=O)c2ccccc2C1=O	Fam108B counter 23 | Fam108b confirm inactive
CC(=O)Nc1cccc(NC(=O)CSc2nc(=O)n(CCN3CCOCC3)c3c2CCCC3)c1	none
CSc1nc(N)c(C#N)c(-c2ccc(Cl)cc2)c1C#N	none
Cc1ccc(C)c(N2CC(C(=O)OCC(=O)Nc3cc(C)on3)CC2=O)c1 (stereo unspecified)	none
Cc1ccc(S(=O)(=O)/N=C2\C=C(Nc3cccc(C(=O)O)c3)C(=O)c3ccccc32)cc1	Fam108B counter 50 | Fam108b confirm 60 | Fam108b inh inactive
CCCC(=O)Nc1sc2c(c1C#N)CCCCC2	Fam108B counter 70 | Fam108b confirm inactive
COC(=O)c1ccccc1NC1=C/C(=N\S(=O)(=O)c2ccc(C(=O)O)cc2)c2ccccc2C1=O	Fam108B counter 57, LYPLA2 counter 26 | Fam108b confirm 72 | Fam108b inh inactive
CCc1nnc(NC(=O)CN2CCN(Cc3cccc(OC)c3)CC2)s1	none
O=C1C2=C(Nc3ccccc3SC2c2ccco2)c2ccccc21 (stereo unspecified)	Fam108B counter 31, PME-1 primary 29 | Fam108b confirm inactive
Brc1ccc(-c2csc(Nc3nc(-c4ccc(Br)cc4)cs3)n2)cc1	Fam108B counter 50 | Fam108b confirm 34 | Fam108b inh 85
COc1ccc(NC(=O)Nc2cccc([N+](=O)[O-])c2)cc1Cl	Fam108B counter 32, PME-1 primary 42 | Fam108b confirm 97 | Fam108b inh inactive
COc1ccc(-c2csc(NC3CCCCC3)n2)c(OC)c1	none
NNC(=O)c1ccc(COc2ccc3c(c2)CCC3)cc1	none
NC(=O)c1cc([N+](=O)[O-])ccc1NCc1ccc(O)cc1	none
COc1ccc(C(=O)NCCCN=C2NS(=O)(=O)c3ccccc32)cc1	none
CC1=C(C(=O)N2CCCC(N3CCN(c4cccc(C(F)(F)F)c4)CC3)C2)OCCO1 (stereo unspecified)	none
N#C/C(=C/c1ccc(O)c(O)c1)c1nc2ccccc2[nH]1	Fam108B counter 27, PME-1 primary 29 | Fam108b confirm 29
O=C(O)C1=CC(=C(c2ccc(O)c(C(=O)O)c2)c2ccc(O)c(C(=O)O)c2)C=CC1=O	Fam108B counter 53, PP1 inh 82 | Fam108b confirm 32
CCOc1ccc2nc(N3C(=O)/C(=C/c4ccccc4)NC3=S)sc2c1	Fam108B counter 20 | Fam108b confirm inactive
COc1ccccc1-n1cnnc1SC(C)C(=O)NCC1CCCO1 (stereo unspecified)	none (no result: Fam108B counter)
COc1ccccc1NC(=O)Nc1nc(CC(=O)Nc2ccc(F)c(F)c2)cs1	Fam108B counter 20, PP5 inh 9.9 | Fam108b confirm inactive | PP5 inh confirm inactive | PP1 counter 3x inactive
O=C1C=C(Nc2ccccc2C(=O)O)c2ccccc2C1=O	Fam108B counter 21 | Fam108b confirm 36 | Fam108b inh inactive
CNc1ccc(Br)cc(C(=O)/C=C/c2ccc3c(c2)OCO3)c1=O	Fam108B counter 18 | Fam108b confirm inactive
O=C(Nc1ccccc1)Nc1cccc(C(F)(F)F)c1	none
Cc1cccc(OCCn2cc(/C=N/NC(=O)c3ccncc3)c3ccccc32)c1	Fam108B counter 30, PME-1 primary 27 | Fam108b confirm inactive
CCSC1=NSC2=NC(=O)/C(=C\c3coc4ccccc4c3=O)C(=N)N12	Fam108B counter 43 | Fam108b confirm 47 | Fam108b inh inactive
COC(=O)c1ccc(C2NCCc3cc(OC)c(OC)cc32)cc1 (stereo unspecified)	none
CCNC(=S)N1CCN(c2ccc([N+](=O)[O-])cc2)CC1	none
Cc1ccc(-n2[nH]c(C)c(/C=N/Nc3ccc([N+](=O)[O-])cc3[N+](=O)[O-])c2=O)cc1C	Fam108B counter 25, PME-1 primary 30 | Fam108b confirm inactive
N#CCCN(NC1=NS(=O)(=O)c2ccccc21)C(=O)c1ccccc1Br	none
O=C(CCN1C(=O)C2CC=CCC2C1=O)Nc1nc(-c2ccc(F)c(F)c2)cs1 (stereo unspecified)	none (no result: Fam108B counter)
Cc1cc(N/N=C/c2ccc(O)c(C)c2O)nc(-c2ccccc2O)n1	Fam108B counter 43, PME-1 primary 62 | Fam108b confirm inactive

Bioassay records deposited in PubChem BioAssay by The Scripps Research Institute Molecular Screening Center.
